Assay outcomes (PubChem BioAssay)
Only some compounds are listed: those with a hit (about 19% of all), similar ones and a draw of the others.
IL-1B inflam inh – blocks inflammasome-driven IL-1 beta release. THP-1 LPS/ATP IL-1B secretion, AlphaLISA, 16 h; hits give low values. activity change, % at 57.5 µM. actives 4.7% (n = 360,000). AID 743279; in the data active = activity change below about -50%; inconclusive = mostly about -30% to -49%
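THP-1 cells pretreated 1 hr with compounds (up to 57.5 uM final), then stimulated with LPS (250 ng/mL final) plus ATP (1.25 mM final); secreted IL-1B measured by AlphaLISA after 16 hr, decreased signal indicating inhibition.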
Giardia kill – kills Giardia lamblia; Giardia lamblia trophozoite viability; activity change, % at 7.66 µM, hits read low; actives 0.15% (n = 340,000); in the data active = activity change below about -80%; inconclusive = between about -30% and that limit;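 also: parasites exposed to compound for two days anaerobically before the ATP read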
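Anaerobic 48 hrs incubation at 37 deg C of 100 trophozoites/well with test compounds; ATPLite 1-Step luminescence, 15-30 min RT, reports cellular ATP as viability.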
ELG1 repair inh – inhibitors of ELG1-dependent DNA repair in HEK293T cells; HEK293T ELG1-luciferase reporter, luminescence, 16 h; DNA damage induced by 5-fluorouridine; Potency, µM (doses to about 46.1 µM), for the others: at the top dose activity change, negative = inhibition, usual class: inhibitors; actives 2.3% (n = 330,000); also: potency is read from the fitted curve at half-maximal effect; nearly all actives have a fitted effect of over 55% in size
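Cells (2,000 per well) received 5-fluorouridine plus test compound or DMSO and were incubated 16 hr at 37 °C, 5% CO2. Luciferase activity was read by luminescence 30 min after ONE-Glo addition; signal suppression marked inhibition of damage-induced ELG1 function.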
DT40 TDP1 no CPT – qHTS for Inhibitors of human tyrosyl-DNA phosphodiesterase 1 (TDP1): qHTS in cells in absence of CPT; DT40 Tdp1-/- hTDP1 cells, no CPT, ATP luminescence, 48 h; Potency, µM (series often up to 46.2 µM), for inactives: at the top dose activity change, negative = growth inhibition, usual class: inhibitors; actives 15% (n = 420,000); AID 686978, 2013; also: potency is read from the fitted curve at half-maximal effect; nearly all actives have a fitted effect of over 55% in size
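Cells were dispensed at 400 per well, compounds added by pin tool, plates incubated ≥48 hr at 37 °C, then CellTiter-Glo added for 30 min at room temperature before luminescence reading. Line: DT40 Tdp1-/- complemented with hTDP1; camptothecin omitted.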
TDP1 cell CPT – DT40-hTDP1 cell growth loss with CPT | chicken DT40 Tdp1-/-;hTDP1 cells + 20 nM CPT, ATP luminescence, 48 h | actives 12% (n = 420,000) | Potency, µM (doses to about 46.2 µM), without a hit: at the top dose activity change, negative = growth inhibition, most hits filed as inhibitors; also: potency is read from the fitted curve at half-maximal effect; nearly all actives have a fitted effect of over 55% in size
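Chicken DT40 Tdp1-/- cells stably complemented with human TDP1 were seeded at 400 cells/well in medium containing 20 nM camptothecin, exposed to pin-transferred compounds, and grown at 37 °C for at least 48 hr. Viability was read as ATP luminescence.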
TDP1 block – inhibitors of human tyrosyl-DNA phosphodiesterase TDP1. Q9NUW8. recombinant TDP1, AlphaScreen DNA substrate cleavage. Potency, µM (series often up to 130 µM), inactives show top-dose activity change, negative = inhibition, most hits filed as inhibitors. actives 0.28% (n = 350,000). AID 485290; also: potency is read from the fitted curve at half-maximal effect; nearly all actives have a fitted effect of over 40% in size
Target sequence (Q9NUW8 whole entry, looked up): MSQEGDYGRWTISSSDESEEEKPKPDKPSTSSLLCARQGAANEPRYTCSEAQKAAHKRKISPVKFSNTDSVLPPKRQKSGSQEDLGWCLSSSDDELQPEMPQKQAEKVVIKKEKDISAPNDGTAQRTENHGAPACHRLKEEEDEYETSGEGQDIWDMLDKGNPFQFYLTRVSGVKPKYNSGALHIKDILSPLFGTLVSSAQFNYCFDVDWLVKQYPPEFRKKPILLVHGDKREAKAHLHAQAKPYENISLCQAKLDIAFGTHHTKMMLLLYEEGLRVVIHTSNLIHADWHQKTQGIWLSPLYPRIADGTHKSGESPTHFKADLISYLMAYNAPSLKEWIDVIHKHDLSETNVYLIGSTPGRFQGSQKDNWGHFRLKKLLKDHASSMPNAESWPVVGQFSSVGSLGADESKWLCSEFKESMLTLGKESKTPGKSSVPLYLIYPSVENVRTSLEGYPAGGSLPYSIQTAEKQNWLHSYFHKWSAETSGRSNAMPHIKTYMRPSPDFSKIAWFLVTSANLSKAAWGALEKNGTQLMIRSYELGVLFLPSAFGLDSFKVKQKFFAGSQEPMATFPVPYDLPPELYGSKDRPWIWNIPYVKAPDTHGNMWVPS
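Steps: enzyme plus compound, 15 min RT; add biotin/phosphotyrosine-FITC oligonucleotide (15 nM final), react 5 min; add donor/acceptor beads (10 ug/ml final), 10 min; read AlphaScreen. Tdp1 at 1 nM final.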
* hit, by the source's call; i = inactive; ? = inconclusive; · = no result shown; [ ] = remark or other dose. Unless noted, calls follow the shape of the dose curve; as a rule, active = well fitted curve in the direction sought with a large enough effect; inconclusive = small, poorly fitted or top-dose-only effect, or another doubt; inactive = no such curve, though single readings can be large; an effect the other way counts as inactive or inconclusive. % is scaled to controls: 0 for no effect and ±100 for the full control effect.

SMILES	IL-1B inflam inh	Giardia kill	ELG1 repair inh	DT40 TDP1 no CPT	TDP1 cell CPT	TDP1 block
CCOC(=O)C1=C(COC(=O)COc2ccc(C#N)cc2)NC(=O)NC1C (centres undefined)	i	16.9	9.1%	16.4µM*	9.4%	-0.6%
OC[C@H]1O[C@H](OC[C@H]2O[C@H](OC[C@H]3O[C@H](O[C@]4(CO)O[C@H](CO)[C@@H](O)[C@@H]4O)[C@H](O)[C@@H](O)[C@@H]3O)[C@H](O)[C@@H](O)[C@H]2O)[C@H](O)[C@@H](O)[C@H]1O	-23.7	-1.6	14.0%	3.8%	9.0%	·
CCCc1noc(-c2ccc(NCc3ccc(C)cc3)c([N+](=O)[O-])c2)n1	·	·	·	-26.8%	?	5.7%
Cc1ccc(-n2cnnn2)cc1S(N)(=O)=O	·	·	·	-15.8%	13.4%	4.7%
CN(C)c1ncc2nc(-c3cccs3)c(=O)n(C3CC3)c2n1	·	·	·	-19.5%	12.2%	·
Cc1ccc(CSc2nnc(-n3c(=O)c(C#N)cc4c(=O)n5cc(C)ccc5nc43)s2)cc1	·	·	·	-9.6%	8.5%	5.1%
O=C(OC(C(=O)NCC1CCCO1)c1ccccn1)c1cccs1 (centres undefined)	-55.7*	5.4	2.9%	-3.3%	-2.4%	2.6%
CC1(C(=O)NCc2ccccc2)Cc2c(-c3ccc(C(N)=O)cc3)ccnc2O1 (centres undefined)	44.2	·	·	2.06µM*	1.64µM*	·
Cn1c(N)c(C(=O)COC(=O)c2ccc(S(=O)(=O)N3CCCCC3)cc2)c(=O)n(C)c1=O	·	·	-4.4%	·	·	8.0%
Cc1ccc(C)c(N2CCN(C(=O)CN3C(=O)CSc4c3c(C)nn4-c3ccccc3)CC2)c1	·	·	·	25.9µM*	18.4µM*	4.5%
COc1ccc2[nH]c3c(N4CCN(Cc5ccc6c(c5)OCO6)CC4)ncnc3c2c1	?	4.0	25.9µM*	23.1µM*	14.6µM*	8.8%
CCOC(=O)N1CCN(C(=O)C[C@@H]2C[C@@]3(C(=O)OCC)CCC=C3N(Cc3ccc(Cl)cc3Cl)C2=O)CC1	0.0	·	·	14.6µM*	18.4µM*	·
CC(C)CN1C(=O)CSCC1(C)C(=O)NCc1ccccc1 (centres undefined)	43.3	·	·	-1.2%	5.5%	·
Clc1ccc(CN2CCC(Cc3ccccc3)CC2)cc1	-96.1*	-1.5	14.9%	?	-29.5%	0.0%
COc1ccc(NC(=O)c2cc(C3CCCCN3C(=O)Cc3ccc(N(C)C)cc3)on2)c(C)c1 (centres undefined)	-4.6	·	·	?	20.6µM*	·
CC(=O)Nc1cccc(NC(=O)c2ccco2)c1	26.4	-17.0	1.5%	12.4%	-9.0%	9.1%
CCOc1ccc(NC(=O)c2ccc3c(=O)n(-c4ccc(OC)cc4OC)c(=S)[nH]c3c2)cc1	·	·	8.2µM*	·	·	3.5%
C=C(C)C1CC[C@]2(CO)CC[C@@]3(C)[C@H](CCC4[C@@]5(C)CCC(O)C(C)(C)C5CC[C@@]43C)C12 (some centres undefined)	·	·	·	-19.2%	-4.7%	2.6%[56.1 µM]
CC(C)CNC(=S)NNC(=O)c1csc2c1CCC(C)C2 (centres undefined)	?	4.1	-10.7%	20.6µM*	?	6.6%
Cc1nn(Cc2ccc(C(=O)Nc3ccc(C(=O)OC(C)C)cc3)o2)c(C)c1Cl	0.0	-7.1	18.4µM*	?	?	-4.5%
CC(=O)C1(O)CCC2C3CCC4CC(=O)CCC4(C)C3C(=O)CC21C (centres undefined)	11.2	-24.8	·	-0.8%	9.5%	·
Cc1ccc(NC(=O)C(C)N=C2NS(=O)(=O)c3ccccc32)cc1F (centres undefined)	-0.8	0.1	?	?	-24.4%	·
CCc1nc2c(OCC(N)=O)cccn2c1N(C)C(=O)c1cccs1	42.0	·	·	-4.8%	-6.4%	·
CCCCCCN(C(=O)CCl)c1ccccc1	-66.5*	1.0	?	10.3µM*	16.4µM*	5.6%
Cc1c(NC(=O)C(C)(C)Oc2ccc(Cl)cc2)cccc1-c1nc2ncccc2o1	·	·	·	23.1µM*	16.4µM*	-3.2%
SMILES	IL-1B inflam inh	Giardia kill	ELG1 repair inh	DT40 TDP1 no CPT	TDP1 cell CPT	TDP1 block
N#CC1(NC(=O)Cn2ncc(Cl)c(Cl)c2=O)CCCCC1	-102.6*	-9.0	5.8µM*	7.31µM*	13µM*	·
Cn1nc(C(=O)NCCc2ccc(S(N)(=O)=O)cc2)c2ccccc2c1=O	28.6	7.7	?	-22.2%	2.0%	5.7%
O=C(c1cc(-c2cccc(Cl)c2)nc2ccccc12)N1CCN(c2ccccn2)CC1	i	-12.5	23.1µM*	?	?	4.8%
O=C(c1ccccc1)c1ccc2nc(-c3ccco3)c(-c3ccco3)nc2c1	-18.4	-1.0	?	20.6µM*	20.6µM*	-7.6%
CCn1ccnc1CN(C)C(=O)CCc1nnc(CCC2CCCCC2)o1	26.6	2.1	?	?	0.8%	8.3%
COc1cc(Br)c(C(C)NC(=O)c2ccc(C)cc2)cc1OC (centres undefined)	23.1	-0.4	-26.2%	?	?	0.0%
COc1cc(C(=O)OCC(=O)Nc2ccccc2C(=O)NC2CC2)c([N+](=O)[O-])cc1OC	2.8	3.7	?	-18.1%	-4.6%	-0.1%
